# In PubChem BioAssay (NCATS):
# Values joined by “and” are separate entries in the source; they are usually repeats but may differ in a detail not shown here. Equal entries are not always repeated. Results filed as inconclusive are left out. Where a call stands in place of a potency, no number is given. Unmarked numbers belong to inactive results. Active and inactive are the calls of the source. Calls follow the shape of the dose curve; as a rule, active = well fitted curve in the direction sought with a large enough effect; inconclusive = small, poorly fitted or top-dose-only effect, or another doubt; inactive = no such curve, though single readings can be large; an effect the other way counts as inactive or inconclusive. Where a SMILES comes first, the peptide text is derived from it. Bridges are numbered along the chain shown (N, C = ends). [ ]: non-standard residue; d: D form. The star is where a group is joined. AFC = O=c1cc(C(F)(F)F)c2ccc(N*)cc2o1; X1 = CCC(C)C(N)C1=NC(C(=O)*)CS1; dOrn = NCCC[C@@H](N)C(=O)O
# Assays:
# [1] = Primary qHTS for inhibitors of nuclear receptor binding SET domain protein 2 (NSD2) in an isogenic RCH-ACV NSD2 p.E1099K mutant (9B) (AID 1645876)
# [2] = Primary qHTS for inhibitors of nuclear receptor binding SET domain protein 2 (NSD2) in an RCH-ACV wild type WT cells (2C) (AID 1645877)
# Also: nearly all actives have a fitted effect of over 70% in size.
# Potency is read from the fitted curve at half-maximal effect.
smiles,measurement,setting,value
COC(=O)C1=CO[C@@H](O[C@@H]2O[C@H](CO)[C@@H](O)[C@H](O)[C@H]2O)[C@@H]2[C@@](C)(O)[C@@H](O)C[C@]12O,Potency,[1],inactive
same,Potency,[2],inactive
C=C1CCC2C(OC(=O)C2(O)COC(C)=O)C2C(=C)C(O)CC12 (stereo not given),Potency,[1],inactive
same,Potency,[2],inactive
C[C@]1(OC(=O)/C=C/c2ccccc2)C[C@H](O)[C@]2(O)C=CO[C@@H](O[C@@H]3O[C@H](CO)[C@@H](O)[C@H](O)[C@H]3O)C12 (stereo not given in full),Potency,[1],inactive
same,Potency,[2],inactive
COc1cc(COC2OC(CO)C(O)C(O)C2O)cc(OC)c1O (stereo not given),Potency,[1],inactive
same,Potency,[2],inactive
COc1cc(/C=C/C(=O)OC(C)(C)C(OC2OC(CO)C(O)C(O)C2O)C(=O)OCc2ccc(OC3OC(CO)C(O)C(O)C3O)cc2)ccc1O (stereo not given),Potency,[1],inactive
same,Potency,[2],inactive
COc1cc2c(cc1OC)CN(C(=O)[C@@H](NCc1ccncc1)C(C)(C)C)CC2,Potency,[1],inactive
same,Potency,[2],inactive
C[C@]12CCC(=O)C=C1[C@@H](O)C[C@@H]1[C@@H]2[C@@H](O)C[C@@]2(C)[C@H]1CC[C@]2(O)C(=O)CO,Potency,[1],inactive
same,Potency,[2],inactive
CON(C)C(=O)N1N=C(c2cc(F)ccc2F)S[C@@]1(CCCN)c1ccccc1,Potency,[1],9.2 nM (active) and 14.8 nM (active)
same,Potency,[2],6.5 nM (active) and 13.2 nM (active)
C#Cc1cnc2[nH]c(=O)n(C(CC)CC)c2n1,Potency,[1],inactive
same,Potency,[2],inactive
CC[C@H]1OC(=O)[C@H](C)[C@@H](OC2C[C@@](C)(OC)[C@@H](O)[C@H](C)O2)[C@H](C)[C@@H](OC2O[C@H](C)C[C@H](NC)[C@H]2O)[C@](C)(O)C[C@@H](C)CN(C)[C@H](C)[C@@H](O)[C@]1(C)O (stereo not given in full),Potency,[1],inactive
same,Potency,[2],inactive
COc1ccc(C2=CC(=O)OC2Cc2ccc(O)cc2)c(O)c1 (stereo not given),Potency,[1],inactive
same,Potency,[2],inactive
Cc1c(N2C(=O)c3ccc(C(=O)O)cc3C2=O)c(=O)n(-c2ccccc2)n1C,Potency,[1],inactive
same,Potency,[2],inactive
COc1cc([C@H]2OC[C@@H]3[C@@H](c4ccc(O[C@@H]5O[C@H](CO)[C@@H](O)[C@H](O)[C@H]5O)c(OC)c4)OC[C@]23O)ccc1O,Potency,[1],inactive
same,Potency,[2],inactive
CC(C)=CCC/C(C)=C/CC/C(C)=C/CC[C@]1(C)CCc2cc(O)cc(C)c2O1,Potency,[1],inactive
same,Potency,[2],inactive
CC(C)(O)c1ccc2c(c1)C(=O)CC1[C@](C)(CO)CCC[C@]21C (stereo not given in full),Potency,[1],inactive
same,Potency,[2],inactive
COCC(=O)N1CCc2cc(-c3csc(NC(=O)c4cc(OC)cc(OC)c4)n3)ccc21,Potency,[1],inactive
same,Potency,[2],inactive
CC(C)C1(O[C@@H]2O[C@H](CO)[C@@H](O)[C@H](O)[C@H]2O)CC=C(CO)CC1 (stereo not given in full),Potency,[1],inactive
same,Potency,[2],inactive
C=C1CC2(C(=O)O)CC1CCC2C1(C)CCCC2(C)C(=O)OC(O)C21 (stereo not given),Potency,[1],inactive
same,Potency,[2],inactive
CC1CCC2(C(=O)OC3OC(CO)C(O)C(O)C3O)CCC3(C)C(=CCC4C5(C)CC(O)C(O)C(C)(C(=O)O)C5CCC43C)C2C1(C)O (stereo not given),Potency,[1],inactive
same,Potency,[2],inactive
O=C1[C@H](O[C@@H]2O[C@H](CO)[C@@H](O)[C@H](O)[C@H]2O)Oc2ccccc2N1O,Potency,[1],inactive
same,Potency,[2],inactive
C[C@@H]1CC[C@]2(C(=O)O[C@@H]3O[C@H](CO)[C@@H](O)[C@H](O)[C@H]3O)CC[C@]3(C)C(=CCC4[C@@]5(C)C[C@@H](O)[C@H](O)C(C)(C)C5CC[C@]43C)C2[C@]1(C)O (stereo not given in full),Potency,[1],inactive
same,Potency,[2],inactive
C=C1[C@@H]2[C@H]3OC(=O)C(=C)[C@@H]3CC[C@@](C)(O)[C@@H]2C[C@@H]1O[C@@H]1O[C@H](CO)[C@@H](O)[C@H](O)[C@H]1O,Potency,[1],inactive
same,Potency,[2],inactive
CC1=CC(=O)CC(C)(CO[C@@H]2O[C@H](CO)[C@@H](O)[C@H](O)[C@H]2O)C1(O)/C=C/C(C)=C/C(=O)O (stereo not given in full),Potency,[1],inactive
same,Potency,[2],inactive
CC1(C)NC2N(C1=O)c1ccccc1C2(O)CC(C(=O)O)n1cnc2ccccc2c1=O (stereo not given),Potency,[1],inactive
same,Potency,[2],inactive
COC(=O)CC[C@@H](C)[C@H]1CC[C@H]2[C@@H]3CC(=O)[C@H]4C[C@H](OC(C)=O)CC[C@]4(C)[C@H]3CC[C@]12C,Potency,[1],inactive
same,Potency,[2],inactive
COc1cc(/C=C/CO)ccc1O[C@@H]1O[C@H](CO)[C@@H](O)[C@H](O)[C@H]1O,Potency,[1],inactive
same,Potency,[2],inactive
C[C@@H]1O[C@@H](O[C@H]2[C@H](OC(C#N)c3ccc(O)cc3)O[C@H](CO)[C@@H](O)[C@@H]2O)[C@H](O)[C@H](O)[C@H]1O (stereo not given in full),Potency,[1],inactive
same,Potency,[2],inactive
CC(C)=CCC[C@](C)(O[C@@H]1O[C@H](CO[C@@H]2OC[C@@H](O)[C@H](O)[C@H]2O)[C@@H](O)[C@H](O)[C@H]1O)[C@H]1CC[C@]2(C)[C@@H]1[C@H](O)C[C@@H]1[C@@]3(C)CC[C@H](O[C@@H]4O[C@H](CO)[C@@H](O)[C@H](O)[C@H]4O[C@@H]4O[C@H](CO)[C@@H](O)[C@H](O)[C@H]4O)C(C)(C)[C@@H]3CC[C@]12C,Potency,[1],inactive
same,Potency,[2],inactive
C=C1CCC2C(C)(C(=O)O)CC(O)CC2(C)C1CC/C(C)=C/C(=O)O (stereo not given),Potency,[1],inactive
same,Potency,[2],inactive
O=C(/C=C/c1ccccc1)OCC1=CC[C@@H]2C(C(=O)O)=CO[C@@H](O[C@@H]3O[C@H](CO)[C@@H](O)[C@H](O)[C@H]3O)[C@H]12,Potency,[1],inactive
same,Potency,[2],inactive
Cc1ccc(C(=O)Nc2ccc(Oc3cc4cnn(C)c4cc3-c3cn[nH]c3)c(F)c2)c(=O)n1-c1ccc(F)cc1,Potency,[1],2.9 µM (active) and 5.9 µM (active)
same,Potency,[2],2.9 µM (active) and 3.72 µM (active)
CCC(C)C(N)C1=NC(C(=O)N[C@@H](CC(C)C)C(=O)N[C@H](CCC(=O)O)C(=O)N[C@H](C(=O)N[C@H]2CCCCNC(=O)[C@H](CC(N)=O)NC(=O)[C@@H](CC(=O)O)NC(=O)[C@H](Cc3cnc[nH]3)NC(=O)[C@@H](Cc3ccccc3)NC(=O)[C@H]([C@@H](C)CC)NC(=O)[C@@H](CCCN)NC2=O)[C@@H](C)CC)CS1 (stereo not given in full) (X1-L[dE]IK[dOrn]I[dF]H[dD]N; lactam 4-C),Potency,[1],inactive
same,Potency,[2],inactive
COc1cc(NC(=O)c2ccccn2)ccc1Cl,Potency,[1],inactive
same,Potency,[2],inactive
COc1ccc(C[C@H](N)C(=O)N[C@H]2[C@@H](O)[C@H](n3cnc4c(N(C)C)ncnc43)O[C@@H]2CO)cc1,Potency,[1],409 nM (active)
same,Potency,[2],258 nM (active)
COC(=O)[C@]12C(=O)C(C)=C(O)[C@@]1(C)C(C)=CC1[C@@]34CC[C@@H](OC(C)=O)C(C)(C)C3[C@H](C[C@]12C)OC4=O (stereo not given in full),Potency,[1],inactive
same,Potency,[2],inactive
CC(C)(O)c1ccc2c(c1)C(O)CC1C(C)(C(=O)O)CCCC21C (stereo not given),Potency,[1],inactive
same,Potency,[2],inactive
Cc1nc2c(-c3cnc(N)nc3)nc(N3CCOCC3)nc2n1C(C)C,Potency,[1],72.8 nM (active) and 132 nM (active)
same,Potency,[2],72.8 nM (active) and 132 nM (active)
CC1CCC2(C)C(CC(O)C(O)C23CO3)C1(C)CCC1=CC(O)OC1=O (stereo not given),Potency,[1],inactive
same,Potency,[2],inactive
CC(c1c[nH]c2ccccc12)C(O)C(=O)O (stereo not given),Potency,[1],inactive
same,Potency,[2],inactive
C[C@@H]1O[C@@H](O[C@H]2[C@H](O[C@H]3[C@H](O[C@H]4CC[C@@]5(CO)C(CC[C@]6(C)C5CC=C5C7CC(C)(C)C[C@@H](O)[C@]7(C)CC[C@]56C)C4(C)C)O[C@H](C(=O)O)[C@@H](O)[C@@H]3O)OC[C@@H](O)[C@@H]2O)[C@H](O)[C@H](O)[C@H]1O (stereo not given in full),"activity change, negative = viability loss",[1],-1.45% [at 9.23 µM]
same,"activity change, negative = cell killing",[2],-8.5% [at 9.23 µM]
C=CCc1ccc(O[C@@H]2O[C@H](CO[C@@H]3O[C@@H](C)[C@H](O)[C@@H](O)[C@H]3O)[C@@H](O)[C@H](O)[C@H]2O)cc1,Potency,[1],inactive
same,Potency,[2],inactive
C=CC1(C)C=C2C(O)CC3C(C)(C(=O)O)CCCC3(C)C2CC1 (stereo not given),Potency,[1],inactive
same,Potency,[2],inactive
C[C@]12CC[C@@H]3c4ccc(O[C@@H]5O[C@H](C(=O)O)[C@@H](O)[C@H](O)[C@H]5O)cc4CC[C@H]3[C@@H]1CCC2=O,Potency,[1],inactive
same,Potency,[2],inactive
C=C1CC2C3(C)C(O)CC(=O)C(C)(C)C3C(OC(C)=O)C(OC(C)=O)C2(C)C2C(=O)OC(C)(C(=O)OC)C(=O)C12C (stereo not given),Potency,[1],inactive
same,Potency,[2],inactive
O=C1NC(=Nc2ccccc2F)S/C1=C\c1ccc(C(=O)O)cc1,Potency,[1],inactive
same,Potency,[2],inactive
FC(F)(F)c1cc(C(F)(F)F)c2ccc3nc(-c4nnco4)cn3c2n1,Potency,[1],inactive
same,Potency,[2],inactive
C=C1C2(CCC(=O)OC2(C)C)CC(OC(=O)/C(C)=C/C)C2(C)C13OC14C(=O)OC(C)(C(=O)C12C(=O)OC4C)C3OC(C)=O (stereo not given),Potency,[1],inactive
same,Potency,[2],inactive
Nc1nc(CC(=O)Nc2ccc(CCNCC(O)c3ccccc3)cc2)cs1 (stereo not given),Potency,[1],inactive
same,Potency,[2],inactive
CC1(C)OC(=O)C(OCC2CC2)=C1c1ccc(S(C)(=O)=O)cc1,Potency,[1],inactive
same,Potency,[2],inactive
Cc1nnc(C(C)C)n1C1CC2CCC(C1)N2CCC(NC(=O)C1CCC(F)(F)CC1)c1ccccc1 (stereo not given),Potency,[1],inactive
same,Potency,[2],inactive
OCCc1ccc(O[C@@H]2O[C@H](CO)[C@@H](O)[C@H](O)[C@H]2O)c(O)c1,Potency,[1],inactive
same,Potency,[2],inactive
CC1(CO)CC[C@]2(C(=O)O[C@@H]3O[C@H](CO)[C@@H](O)[C@H](O)[C@H]3O)CC[C@]3(C)C(=CCC4[C@@]5(C)CC[C@H](O[C@@H]6O[C@H](C(=O)O)[C@@H](O)[C@H](O)[C@H]6O)C(C)(C)C5CC[C@]43C)C2C1 (stereo not given in full),outcome,[1],inactive [at 9.23 µM]
same,outcome,[2],inactive [at 9.23 µM]
CC(=O)N[C@@H](CC(C)C)C(=O)N[C@@H](CCC(=O)O)C(=O)N[C@@H](CCC(=O)O)C(=O)N[C@@H](CC(=O)O)C(=O)Nc1ccc2c(C(F)(F)F)cc(=O)oc2c1 (Ac-LEED-{AFC}),Potency,[1],inactive
same,Potency,[2],inactive
CCCCNC(=O)[C@@H]1Cc2ccccc2N1C(=O)[C@@H](N)CC,Potency,[1],inactive
same,Potency,[2],inactive
CCOc1nc2cccc(C(=O)O)c2n1Cc1ccc(-c2ccccc2-c2noc(=O)[nH]2)cc1,Potency,[1],inactive
same,Potency,[2],inactive
